Results filed as inconclusive are left out. Calls of active or inactive are those of the source. Calls follow the shape of the dose curve; as a rule, active = well fitted inhibition curve with a large enough effect; inconclusive = small, poorly fitted or top-dose-only effect; inactive = no such curve, though single readings can be large or run the other way. Peptide text beside a SMILES is read from it.
Test: qHTS to identify inhibitors of the type 1 interferon - major histocompatibility complex class I in skeletal muscle: primary screen against the NCATS Mechanism Interrogation Plate v5.0 (MIPE) Libary (AID 1347411); also: nearly all actives have a fitted effect of over 65% in size;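 as to activity change, negative = inhibition: plate controls were vehicle for no effect and reference inhibitor for full effect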
Conditions: iHSKM cells + IFN-b, HiBiT-tagged MHC-I luminescence, 24 h; series mostly up to 45.8 µM; activity change, negative = inhibition: at the top concentration
Source text: Assay Submitter (PI): Travis B. Kinder Ph.D. & James Inglese Ph.D.
Assay Development and Screening Technology Laboratory (ADST)
National Center for Advancing Translational Sciences (NCATS), Rockville, MD
National Institute of Health (NIH), Bethesda, Maryland
Idiopathic inflammatory myopathies, collectively referred to as myositis, are a group of rare autoimmune diseases characterized by skeletal muscle inflammation, weakness, and usually accompanied by systemic pathologies of the skin, lungs, or vasculature. Current immunosuppressive therapies and glucocorticoids are often not curative and are accompanied by harsh side effects, especially in children with juvenile myositis. We initiated a drug repurposing and development program to identify more targeted, less toxic therapeutics to treat myositis. Although its cause is not known, muscle from a subset of patients have an abundance of the inflammatory type 1 interferon (IFN) and a down-stream product major histocompatibility complex class I (MHC class I), which are both thought to contribute to damage and weakness. We conducted quantitative high throughput screening on 6,576 compounds (4,679 unique) through a series of cell-based assays to identify those that inhibit the IFN-stimulated expression of MHC class I in muscle precursor cells (myoblasts). The compound identification and evaluation strategy utilized a primary screen with reporter-tagged MHC class I in genome-engineered myoblasts, ATP content counter screen for viability, HLA-ABC immunofluorescence secondary screen, and HLA-B RT-qPCR tertiary screen.
The primary screen utilized CRISPR/Cas9 genome-engineering of immortalized human myoblasts, C25cl48, where a pro-luminescent reporter HiBit was fused to the C-terminus of endogenous MHC class I allele HLA-B*08:01 (HLA-B HiBit myoblasts). HiBit is an 11 amino acid fragment of NanoLuc luminescent reporter (Promega Corporation), and when complexed to the larger LgBit fragment, the reconstituted enzyme produces light in the presence of furimazine substrate (Schwinn et al., 2018). Briefly, HLA-B HiBit myoblasts were plated into 1536-well plates, treated with 4.0 ng/ml human IFN-beta and 2,480 compounds from the NCATS Mechanism Interrogation Plate v5.0 (MIPE5.0) in an 11-point, 1:3 titration with a high final concentration of 46 uM. After 24 hrs of treatment, cells were assayed by Nano-Glo HiBiT Lytic Detection System (Promega) and luminescence measured by a ViewLux 1430 Ultra HTS (Perkin Elmer).
Schwinn MK, Machleidt T, Zimmerman K, Eggers CT, Dixon AS, Hurst R, Hall MP, Encell LP, Binkowski BF, Wood K V. 2018. CRISPR-Mediated Tagging of Endogenous Proteins with a Luminescent Peptide. ACS Chem Biol 13:467-474. doi:10.1021/acschembio.7b00549
PROTOCOL TABLE (as described by Inglese et al., 2007)
SEQUENCE No. (e.g., 1, 2, 3, etc.); […] (e.g., Cells, Incubation, Reagent, etc.); VALUE; DESCRIPTION
1a; Cells; 5 uL; Use a Multidrop Combi (Thermo Scientific) to seed 300 cells/well into 24 Greiner 1536 well white/solid bottom, high base, TC plates in 5 ul/well of iHSKM growth medium (GM) without dexamethasone into columns 1+2. Add metal lids with gas-exchange holes
1b; Cells; 5 uL; Use a Multidrop Combi (Thermo Scientific) to seed 300 cells/well into 24 Greiner 1536 well white/solid bottom, high base, TC plates in 5 ul/well of iHSKM GM without dexamethasone + 4 ng/ml IFN-b into columns 3 - 48. Add metal lids with gas-exchange holes
2; Incubate; 1 hr; Incubate at 37 C, 5% CO2, 95% RH
3; Compounds; 23 nl; Use Pin Tool (Wako) to transfer DMSO control, ruxolitinib IFN-b inhibitor control [High Concentration = 80 uM final, 16-pt, 1:2 in duplicate], and library compounds in DMSO
4; Incubate; 24 hrs; Incubate at 37 C, 5% CO2, 95% RH
5; Dispense; 2.5 ul; Use BioRAPTR FRD (Beckman Coulter) to add HiBit lytic reagent
6; Incubate; 10 min; Incubate in the dark at ambient temperature for lysis
7; Detector; 5 sec; Measure luminescence with ViewLux 1430 Ultra HTS (Perkin Elmer). […]
Potency is read from the fitted curve at half-maximal effect.

Compound	activity change, negative = inhibition	Potency
Nc1nc(Cl)nc2c1ncn2[C@H]1C[C@H](O)[C@@H](CO)O1	-13.5% (inactive)	–
Nc1nc(OCc2ccccc2)c2[nH]cnc2n1	-14% (inactive)	–
O=C(NC(Cc1cc(=O)[nH]c2ccccc12)C(=O)O)c1ccc(Cl)cc1 (stereo not given)	0.725% (inactive)	–
O=C1c2c(O)cc(O)cc2OC(c2ccc(O)c(O)c2)C1O (stereo not given)	10.7% (inactive)	–
Cc1cc2c(s1)Nc1ccccc1N=C2N1CCN(C)CC1	17.7% (inactive)	–
O=P(O)(O)C(O)(Cn1ccnc1)P(=O)(O)O	2.74% [at 5.1 µM] (inactive)	–
Cc1cccc(CN2CCN(C(c3ccccc3)c3ccc(Cl)cc3)CC2)c1 (stereo not given)	6.07% (inactive)	–
CN(C)c1ccc2nc3ccc(=[N+](C)C)cc-3sc2c1	–	18.6 µM (active)
Cc1ccc(C)c(OCCCC(C)(C)C(=O)O)c1	4.21% (inactive)	–
COC1=C(OC)C(=O)C(CCCCCCCCCCO)=C(C)C1=O	-29.9% (inactive)	–
O=C(NCC1CCCCN1)c1cc(OCC(F)(F)F)ccc1OCC(F)(F)F (stereo not given)	2.17% (inactive)	–
O=C(O)c1cccc(-c2noc(-c3ccccc3F)n2)c1	11.6% (inactive)	–
CCCc1cc(=O)[nH]c(=S)[nH]1	-4.57% (inactive)	–
c1ccc2[nH]c(-c3cscn3)nc2c1	-25.7% (inactive)	–
Clc1ccc(C(Cn2ccnc2)OCc2c(Cl)cccc2Cl)c(Cl)c1 (stereo not given)	-23% (inactive)	–
O=c1c(O)c(-c2cc(O)c(O)c(O)c2)oc2cc(O)cc(O)c12	-22.7% (inactive)	–
CCOC(=O)C1=C(O)C(=O)N(Cc2ccccc2)C1	-16.4% (inactive)	–
O=C(O)c1cn(-c2ccc(F)cc2)c2cc(N3CCNCC3)c(F)cc2c1=O	-28.9% (inactive)	–
Nc1ncn([C@H]2C[C@H](O)[C@@H](CO)O2)c(=O)n1	15.9% (inactive)	–
CN(C)C(=O)[C@H](O)[C@H](Cc1ccccc1)NC(=O)c1cc2cc(Cl)ccc2[nH]1	-15.2% (inactive)	–

Compound	activity change, negative = inhibition	Potency
O=C(c1ccccc1)c1ccc2n1CCC2C(=O)O (stereo not given)	-3.14% (inactive)	–
COC(=O)[C@H](Cc1ccccc1)NC(=O)[C@@H](N)CC(=O)O (H-Asp-Phe-OMe)	-1.54% (inactive)	–
CCCCN(CCCC)CCC(O)c1cc2c(Cl)cc(Cl)cc2c2cc(C(F)(F)F)ccc12 (stereo not given)	10.6% (inactive)	–
CC(S)C(=O)NCC(=O)O (stereo not given)	-6.1% (inactive)	–
Clc1ccc2c(N3CCN(CCCN4CCN(c5ccnc6cc(Cl)ccc56)CC4)CC3)ccnc2c1	0.369% (inactive)	–
CC(=O)NC[C@H]1CN(c2ccc(N3CCOCC3)c(F)c2)C(=O)O1	7.94% (inactive)	–
Nc1cc(C(Cl)=C(Cl)Cl)c(S(N)(=O)=O)cc1S(N)(=O)=O	12.2% (inactive)	–
Oc1ccc(-c2nc(-c3ccc(F)cc3)c(-c3ccncc3)[nH]2)cc1	-12.4% (inactive)	–
Cn1c(NCCN(CCO)CCCc2ccc([N+](=O)[O-])cc2)cc(=O)n(C)c1=O	-7.33% (inactive)	–
Clc1ccc(C(Cn2ccnc2)OCc2ccsc2Cl)c(Cl)c1 (stereo not given)	-15% (inactive)	–
CC1(C)CCC(C)(C)c2cc(NC(=O)c3ccc(C(=O)O)cc3)ccc21	-17.1% (inactive)	–
Nc1ccn([C@@H]2O[C@H](CO)[C@@H](O)C2O)c(=O)n1 (stereo not given in full)	-4.75% (inactive)	–
CCOC(=O)C1=C[C@@H](OC(CC)CC)[C@H](NC(C)=O)[C@@H](N)C1	4.73% (inactive)	–
CCCCC(CC)COC(=O)C(C#N)=C(c1ccccc1)c1ccccc1 (stereo not given)	-0.0609% (inactive)	–
COc1cc(OC)c(C(=O)CCCN2CCCC2)c(OC)c1	3.43% (inactive)	–
Cc1cc(Cl)ccc1OCCCC(=O)NO	-15.8% (inactive)	–
C[C@@H](c1ncncc1F)[C@](O)(Cn1cncn1)c1ccc(F)cc1F	-4.68% (inactive)	–
O=C(NOCC1CC1)c1ccc(F)c(F)c1Nc1ccc(I)cc1Cl	-25.8% (inactive)	–
COc1ccc2cc([C@H](C)C(=O)O)ccc2c1	-7.61% (inactive)	–
CC(=O)N1CCN(c2ccc(OC[C@H]3CO[C@](Cn4ccnc4)(c4ccc(Cl)cc4Cl)O3)cc2)CC1	-31.4% (inactive)	–

— PubChem BioAssay (NCATS)
